Experiment [1] can be described thus: AP1 Signaling Pathway (AID 357; active means well fitted curve in either direction with a large enough effect, not every such curve was filed as active;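 further: ME-180 reporter cells stimulated with EGF at its EC50 level; on the % scale 0 is the no-effect control and ±100 the full control effect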). The gist of the method: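 In this screen, ME-180 cells in Opti-MEM with 0.5% dialyzed FBS received EC50 EGF and compound titrations for 5 h. AP-1 reporter beta-lactamase was detected via CCF4 ratio, giving AC50 for positive and negative modulators.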
Experiment [2] can be described thus: NFAT Signaling Pathway (AID 444; active means well fitted curve in either direction with a large enough effect, not every such curve was filed as active;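 further: carbachol stimulus at about its EC50 of 1 µM final; on the % scale 0 is the no-effect control and ±100 the full control effect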). Conditions: Jurkat NFAT-bla M1, carbachol, beta-lactamase ratio, 5 h; at 38 µM (top of the series) unless noted. The gist of the method:
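Jurkat cells carrying an NFAT-driven β-lactamase reporter and co-transfected muscarinic M1 receptor were treated with compound plus carbachol (1 uM final, an EC50 level) for 5 h at 37 °C. CCF4 loading followed for 1 h at RT; 460/530 nm ratio gave %activity.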

Experiment [3] can be described thus: Stat Signaling Pathway (AID 446; active means well fitted curve in either direction with a large enough effect, not every such curve was filed as active;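 further: ME-180 cervical cancer cells given 40 pM IL-6 alongside compound; SIE-controlled beta-lactamase reporter measured as 460/530 nm FRET emission ratio; on the % scale 0 is the no-effect control and ±100 the full control effect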). Conditions: ME-180 SIE beta-lactamase reporter, IL-6 stimulated, 5 h; at 38 µM (top of the series) unless noted. The gist of the method:
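Screening format detects activators and inhibitors alike: ME-180 SIE-bla cells stimulated at 40 pM IL-6 for 5 hrs with compound, then dual-emission beta-lactamase read at 405 nm excitation.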

The target in experiment [4] is Glucocorticoid receptor (Homo sapiens) (UniProt P04150). Briefly: GR-EFC Redistribution (AID 451; calls by dose curve; further: potency means the concentration at half of the fitted maximal effect). Conditions: CHO-K1 GR-EFC translocation, beta-gal luminescence, 2 h. The gist of the method: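 CHO-K1 cells stably expressing nuclear-localized β-gal enzyme acceptor and GR fused C-terminally to the enzyme donor fragment; ligand-driven nuclear translocation restores β-gal by complementation. Compounds titrated up to 46 uM final, 2 h at 37 °C; luminescence read.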

Experiment [5] has as its target Mitogen-activated protein kinase 10 (Mus musculus) (UniProt Q61831). Briefly: JNK3 AlphaScreen Assay (AID 530; active means well fitted curve in either direction with a large enough effect, not every such curve was filed as active;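 further: kinase came from lysate of stimulated human HepG2 cells; signal reports phosphorylation of biotinylated GST-cJun 1-79 at Ser73 with 10 µM ATP; on the % scale 0 is the no-effect control and ±100 the full control effect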). In outline:
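JNK3 came from HepG2 lysates pre-activated with IL-1beta and TNF-alpha and phosphorylated biotinylated GST-cJun (1-79) at 10 uM ATP, pH 7.6, room temperature. Compounds were titrated. AlphaScreen signal used anti-phospho-cJun (Ser73) antibody.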

In experiment [6] the target is 3',5'-cyclic-AMP phosphodiesterase 4B (Homo sapiens) (UniProt Q07343). Put plainly: qHTS Assay for Inhibitors of PDE-IV (AID 607; active means well fitted activation curve with a large enough effect in the main read-out, with a control signal flat, not every such curve was filed as active; further: % of control where 0% means no effect). The gist of the method:
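The readout is membrane depolarisation from a cAMP-sensing CNG channel, detected with a potential dye at ex 535/em 590. Cells were HEK293-derived (endogenous PDE-IV) at 1000 cells/well, titrated up to 22.9 uM final.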
In general terms: qHTS replaces the single test concentration by a dilution series.

Experiment [7] is described as follows: Cell Viability - BJ (AID 421; calls by dose curve;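 further: potency means the concentration at half of the fitted maximal effect; cells exposed to compound for 40 hours at 37 °C before readout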). Conditions: BJ fibroblast viability, qHTS. The gist of the method: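 Cytotoxicity in human BJ foreskin fibroblasts is scored as loss of cellular ATP after a 40-hour exposure, measured by luciferase luminescence. Controls are DMSO and 100 uM tamoxifen.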
Experiment [8] is described as follows: Cell Viability - Jurkat (AID 426;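 active means dose-dependent loss of cell ATP signal giving a full or clear fitted curve, ranked by lower potency value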; further: potency means the concentration at half of the fitted maximal effect). As to conditions: qHTS. The gist of the method: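 Jurkat (clone E6-1, human T-cell leukemia) cells, 5000/well in complete medium, were exposed to compound for 40 hr at 37 °C. Viability was read as intracellular ATP by CellTiter-Glo luminescence; AC50 came from Hill fits of concentration-response data.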
A short description of experiment [9]: Cell Viability - Hek293 (AID 427;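 active means compounds whose dose-response curve shows a full or clear partial loss of cell viability, called from curve shape rather than a numeric limit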;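 further: potency means the concentration at half of the fitted maximal effect; cells exposed to compound for 40 hours at 37 °C before reading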). Conditions: qHTS. The gist of the method:
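qHTS, human embryonic kidney (adenovirus-transformed) cells; 40 hr cpd, 37 °C; CellTiter-Glo ATP luminescence. Norm: DMSO = 0, 100 uM tamoxifen = 100% inhibition. Hill-fit AC50.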

Experiment [10] is described as follows: Cell Viability - MRC5 (AID 434; calls by dose curve;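 further: potency means the concentration at half of the fitted maximal effect; potency reflects cytotoxicity seen as loss of intracellular ATP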). Conditions: MRC5 lung fibroblast viability, qHTS. In outline:
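MRC5 normal human lung fibroblasts (1500/well) were treated with compounds for 40 hr at 37 °C in complete medium, and viable cells were measured as intracellular ATP by CellTiter-Glo luminescence. AC50 came from Hill fits, normalized to DMSO and 100 uM tamoxifen.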

Experiment [11] can be described thus: Cell Viability - SK-N-SH (AID 435; calls by dose curve;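 further: potency means the concentration at half of the fitted maximal effect; compound exposure lasted 40 h at 37 °C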). Conditions: SK-N-SH neuroblastoma cell viability qHTS. The gist of the method:
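Cells seeded at 1500 per well and incubated 5 hr at 37 °C. Compound added, then 40 hr at 37 °C. CellTiter-Glo added, 20 min at room temperature, luminescence read.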

Experiment [12] is described as follows: Cell Viability - N2a (AID 540). Further: nearly all actives have a fitted effect of over 45% in size. Further: potency means the concentration at half of the fitted maximal effect.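 On activity change, negative = cytotoxicity: plate controls were DMSO alone for no effect and tamoxifen control for full effect.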 As to conditions: N2a mouse neuroblastoma cell viability; activity change, negative = cytotoxicity: at 92.2 µM (top of the series). In outline:
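Mouse neuroblastoma N2a cells (1500/well) were preincubated 5 hr at 37 °C, then exposed to compounds for 40 hr at 37 °C in complete medium. Viability was read as intracellular ATP by CellTiter-Glo luminescence; AC50 from Hill fits.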

The nature of experiment [13]: Cell Viability - NIH 3T3 (AID 541). Further: nearly all actives have a fitted effect of over 25% in size. Further: potency means the concentration at half of the fitted maximal effect.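 On activity change, negative = cytotoxicity: plate controls were DMSO alone for no effect and tamoxifen positive control for full effect.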 As to conditions: NIH 3T3 cell viability, qHTS; activity change, negative = cytotoxicity: at 92.2 µM (top of the series). In outline: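 NIH 3T3 mouse embryo fibroblasts (1000 cells/well) were plated in complete medium and treated with compound for 40 hr at 37 °C. Viability was read as intracellular ATP by CellTiter-Glo luminescence; AC50 values came from Hill-equation fits of concentration-response data.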

Experiment [14] can be described thus: Cell Viability - SH-SY5Y (AID 544). Further: nearly all actives have a fitted effect of over 55% in size. Further: potency means the concentration at half of the fitted maximal effect. In outline: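 Human neuroblastoma SH-SY5Y cells (1500/well) in complete medium were exposed to compounds for 40 hr at 37 °C; intracellular ATP was then quantified by CellTiter-Glo luminescence after 20 min at room temperature. AC50 came from Hill-equation concentration-response fits.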
Experiment [15] can be described thus: Cell Viability - Renal Proximal Tubule (AID 545). Further: nearly all actives have a fitted effect of over 40% in size. Further: potency means the concentration at half of the fitted maximal effect.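 On activity change, negative = cytotoxicity: 0% = DMSO only and -100% = 100 µM tamoxifen.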 Conditions: renal proximal tubule cells viability; activity change, negative = cytotoxicity: at 91.7 µM (top of the series). The gist of the method:
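Cytotoxicity is scored as a concentration-dependent drop in cellular ATP in primary rat renal proximal tubule cells exposed for 40 hr. AC50 derives from Hill modelling.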

Experiment [16] can be described thus: Cell Viability - Mesenchymal (AID 546).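 Further: cells exposed to compound for 40 hours before reading; 0% = DMSO only and -100% = 100 µM tamoxifen.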 In outline:
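Normal human renal glomerulus-derived kidney mesenchymal cells, 1000 per well in complete medium, were treated with compounds for 40 hr at 37 °C. Viability was read as intracellular ATP by CellTiter-Glo luminescence; AC50 values came from Hill-equation fits of qHTS concentration-response data.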

Experiment [17] in a line: Cell Viability - H-4-II-E (AID 543). Further: on the % scale 0 is the no-effect control and ±100 the full control effect; nearly all actives have a fitted effect of over 35% in size. The gist of the method: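 Rat hepatoma H-4-II-E cells (1500/well) were plated, incubated 5 hr at 37 °C, then exposed to compounds for 40 hr at 37 °C. Cellular ATP was read by CellTiter-Glo luminescence; AC50 came from Hill-equation fits of concentration-response data.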

“And” between values parts separate entries of the source, which are not always exact repeats. Identical values can stand only once. Unmarked numbers belong to inactive results. Inconclusive results are not listed. The source made the active and inactive calls. Unless noted, the call rests on the fitted dose curve; in most records, active means well fitted cell-killing curve with a large enough effect; inconclusive means small, poorly fitted or top-dose-only effect; inactive means flat fitted curve, though single readings scatter.

Sequence of Glucocorticoid receptor (Homo sapiens) (P04150 whole entry, looked up, the tested form may be a part): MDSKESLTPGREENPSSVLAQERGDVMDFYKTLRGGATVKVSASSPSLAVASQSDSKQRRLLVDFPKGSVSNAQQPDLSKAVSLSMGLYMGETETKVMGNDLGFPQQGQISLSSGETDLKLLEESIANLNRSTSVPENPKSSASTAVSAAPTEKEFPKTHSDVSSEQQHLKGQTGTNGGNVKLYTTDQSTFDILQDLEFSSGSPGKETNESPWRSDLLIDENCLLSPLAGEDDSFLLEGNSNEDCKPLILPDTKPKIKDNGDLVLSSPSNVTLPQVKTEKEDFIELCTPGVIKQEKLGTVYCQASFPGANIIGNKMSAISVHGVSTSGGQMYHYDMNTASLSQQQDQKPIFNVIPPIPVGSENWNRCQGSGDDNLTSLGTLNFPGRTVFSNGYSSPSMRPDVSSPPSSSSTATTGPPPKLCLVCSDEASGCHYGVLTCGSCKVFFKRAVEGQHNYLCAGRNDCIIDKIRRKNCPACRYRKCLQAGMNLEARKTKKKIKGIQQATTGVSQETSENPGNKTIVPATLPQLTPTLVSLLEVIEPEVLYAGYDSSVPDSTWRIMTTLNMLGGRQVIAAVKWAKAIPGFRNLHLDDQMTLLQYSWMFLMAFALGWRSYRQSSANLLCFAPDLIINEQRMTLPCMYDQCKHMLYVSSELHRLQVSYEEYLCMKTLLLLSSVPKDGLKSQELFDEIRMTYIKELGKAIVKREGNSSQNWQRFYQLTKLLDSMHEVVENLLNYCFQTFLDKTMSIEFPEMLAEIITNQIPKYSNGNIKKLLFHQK
Sequence of 3',5'-cyclic-AMP phosphodiesterase 4B (Homo sapiens) (Q07343 whole entry, looked up): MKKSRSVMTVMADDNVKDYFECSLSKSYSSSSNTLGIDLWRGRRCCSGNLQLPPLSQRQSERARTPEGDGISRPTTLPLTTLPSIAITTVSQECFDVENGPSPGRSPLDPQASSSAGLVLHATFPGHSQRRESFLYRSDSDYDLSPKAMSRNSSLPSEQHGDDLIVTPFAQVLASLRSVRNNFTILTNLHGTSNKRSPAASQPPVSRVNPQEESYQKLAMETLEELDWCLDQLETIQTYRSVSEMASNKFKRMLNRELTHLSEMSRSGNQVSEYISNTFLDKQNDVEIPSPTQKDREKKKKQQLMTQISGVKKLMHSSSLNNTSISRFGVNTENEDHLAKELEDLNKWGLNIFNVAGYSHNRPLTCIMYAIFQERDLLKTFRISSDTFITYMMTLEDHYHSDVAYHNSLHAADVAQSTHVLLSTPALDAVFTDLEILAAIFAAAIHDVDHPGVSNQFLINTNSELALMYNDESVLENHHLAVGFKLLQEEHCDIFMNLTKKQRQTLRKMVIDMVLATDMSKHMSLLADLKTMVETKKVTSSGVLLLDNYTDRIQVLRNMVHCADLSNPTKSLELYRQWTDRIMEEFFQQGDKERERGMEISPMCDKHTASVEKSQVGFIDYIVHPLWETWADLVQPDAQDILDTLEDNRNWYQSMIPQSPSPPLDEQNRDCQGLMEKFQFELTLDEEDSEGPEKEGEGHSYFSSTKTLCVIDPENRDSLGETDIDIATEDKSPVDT

Take `c1ccc2c(N3CCNCC3)cccc2c1`: the outcome in experiment [1] and in experiment [5] was inactive. The activity change, negative = inhibition in experiment [2] was -26.6%. For the same compound, the activity, negative = inhibition in experiment [3] is -46.5%. Further, the Potency in experiment [4] was over 46 µM. For the same compound, the Potency result in experiment [6] is “inactive”.

For `NCCCP(=O)(O)O`, the call in experiment [1] and in [5] was inactive. The activity change, negative = inhibition in experiment [2] was -4.18%. For the same compound, the activity, negative = inhibition in [3] was 26.4%. Further, the Potency in [4] is over 46 µM. For the same compound, in [6], the Potency entry is “inactive”.

With `CC(=O)NBr`, the compound was classed as inactive in experiment [1] and in experiment [5]. Besides, the activity change, negative = inhibition in experiment [2] was -0.158%. Besides, in [4], the Potency is over 46 µM. The Potency entry in experiment [6] is “inactive”.

For the compound `CN(N=O)c1ccc(O)c(O)c1`, the result in experiment [1] was inactive. Besides, the activity change, negative = inhibition in experiment [2] was 0.97%. The Potency in experiment [4] is over 46 µM. Besides, in experiment [6], the Potency result was “inactive”.

As to `[O]=[Cr](=[O])([OH])[O][Cr](=[O])(=[O])[OH]`, the Potency in experiment [7] was 19.5 µM (active) and 13.4 µM (active) and 4.66 µM (active); in [8] it was 1.88 µM (active) and 3.05 µM (active) and 549 nM (active); in experiment [9] it was 30.9 µM (active) and 31.8 µM (active) and 19.2 µM (active); in experiment [10] it was 4.16 µM (active) and 11.5 µM (active) and 9.77 µM (active); in experiment [11], 19.2 µM (active) and 17.1 µM (active) and 3.88 µM (active); in experiment [12], 39.8 µM (active) and 25.1 µM (active). Further, the Potency was 15.8 µM (active) in experiment [13]; 316 nM (active) and 15.8 µM (active) and 3.98 µM (active) in experiment [14]; 2.51 µM (active) and 7.94 µM (active) and 501 nM (active) in experiment [15]. For the same compound, the result in [5] was inactive. The activity change, negative = cytotoxicity in experiment [12] is -124% (active); in experiment [13], -141% (active) and -151% (active). Besides, the Potency result in experiment [16] is “inactive”.

With `Cc1c2ccncc2c(C)c2c1[nH]c1ccccc12`, the call in [1] and in experiment [5] was inactive. Further, the activity, negative = inhibition in experiment [3] was 128% [activator] [at 17.2 µM] (active) and 142% [activator] [at 17.2 µM] (active). Moreover, the Potency in experiment [4] was > 46 µM and > 20.6 µM. Moreover, the Potency entry in [6] is “inactive”.

Turning to `CCC(=O)O[C@@](Cc1ccccc1)(c1ccccc1)[C@@H](C)CN(C)C`, the result in experiment [1] and in experiment [5] was inactive. In addition, the activity change, negative = inhibition in [2] is -25.8% [at 17.2 µM]. The activity, negative = inhibition in [3] is 5.74% [at 17.2 µM].

In the case of `C=CCN=C=S`, the Potency in experiment [7], in [8], in [9], in [10] and in experiment [11] was over 92 µM each time. For the same compound, the compound was called inactive in experiment [5]. The Potency entry in experiment [12], in experiment [13], in experiment [17], in [14], in experiment [15] and in [16] was “inactive” throughout.

Turning to `CCCCCCCCOC(=O)c1ccccc1C(=O)OCCCCCCCC`, the Potency in experiment [7], in experiment [9], in [10] and in [11] was over 92 µM each time. The result in experiment [5] was inactive. The Potency result in experiment [12], in experiment [13], in experiment [17], in experiment [14], in experiment [15] and in [16] was “inactive” each time.

For the compound `Oc1cc(Cl)c(Cl)cc1Cl`, the Potency in experiment [7] is over 92 µM; in [9], over 92 µM; in experiment [10], over 92 µM; in experiment [12], 25.1 µM (active). In addition, the compound was classed as inactive in experiment [5]. In addition, the Potency entry in [13], in experiment [17], in experiment [14], in experiment [15] and in experiment [16] was “inactive” in each case.
